The text below walks through data of PubChem BioAssay (NCI).

Compounds without any hit were thinned out: in the full panel of roughly 83,000, 20% have a hit.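 Note: values are percent growth. 100 is the growth of untreated cells, values between 100 and 0 indicate rising inhibition; between -100 and 0 indicates cell death.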 Unmarked numbers belong to inactive results. The source made the active and inactive calls. How the source made its calls: active means growth percent below 10; inactive means the rest.

Test systems include NCI-H23 lung; NCI-H226 lung; NCI-H322M lung; HOP-62 NSCLC; NCI-H460 lung; HOP-92 NSCLC; NCI-H522 lung; A549/ATCC NSCLC; 786-0 renal; COLO 205 colon; DU-145 prostate; K-562 leukemia; MALME-3M melanoma; MDA-MB-231 breast; RXF 393 renal; SF-268 CNS; SF-295 CNS; SF-539 CNS; UACC-257 melanoma; M14 melanoma.
What all share (experiment): NCI-60 one-dose screen, 48 h (100 = growth as untreated, 0 = no growth, -100 = all killed)
Common to all, as to settings: 10 µM unless noted

Regarding `COc1cccc(/C=N/NC(=O)c2cnn3c2NC(c2ccccc2)C3)c1Oc1ccccc1` (stereo not given), the growth with NCI-H23 lung was 95.5%; with NCI-H226 lung it was 97.7%; with NCI-H322M lung it was 102%; with HOP-62 NSCLC, 74.3%; in the assay on NCI-H460 lung, 88%; with HOP-92 NSCLC, 105%. The growth in the assay on NCI-H522 lung was 54.2%; in the assay with A549/ATCC NSCLC, 73%; with 786-0 renal, 79.8%; with COLO 205 colon, 79.6%; in the assay on DU-145 prostate, 89.8%; in the assay on K-562 leukemia, 36%. For the same molecule, the growth in the assay on MALME-3M melanoma is 75.3%; in the assay on MDA-MB-231 breast it was 90.7%; in the assay with RXF 393 renal it was 82.1%; in the assay on SF-268 CNS, 88.3%; with SF-295 CNS, 63.3%; with SF-539 CNS it was 84%. In addition, the growth with UACC-257 melanoma was 86.3%; in the assay on M14 melanoma it was 50.2%.
In the case of `NC(=NCCCOc1ccc(F)cc1)Nc1ccc(I)cc1`, the growth in the assay on NCI-H23 lung was 65.5%; with NCI-H226 lung, 93.7%; with NCI-H322M lung, 88%; in the assay on HOP-62 NSCLC it was 80.4%; with NCI-H460 lung, 81.8%; in the assay with HOP-92 NSCLC, 69.8%. Moreover, the growth with NCI-H522 lung was 56.9%; in the assay with A549/ATCC NSCLC, 70.4%; with 786-0 renal it was 72.9%; in the assay with COLO 205 colon it was -66.8% (active); in the assay on DU-145 prostate, 63.1%; in the assay with K-562 leukemia, 27.3%. The growth in the assay with MALME-3M melanoma was 74.6%; with MDA-MB-231 breast, 51.9%; with RXF 393 renal it was 94%; in the assay on SF-268 CNS it was 67.7%; with SF-295 CNS, 80.8%; with SF-539 CNS, 78.8%. Further, the values for the growth in the assay on UACC-257 melanoma and in the assay with M14 melanoma were 55.8% and 59.6%, respectively.
With `Cn1nc(CC#N)c2c(=N)n(N)cnc21`, the growth with NCI-H23 lung is 104%; with NCI-H226 lung, 108%; with NCI-H322M lung it was 118%; in the assay with HOP-62 NSCLC, 101%; in the assay on NCI-H460 lung it was 102%; in the assay on HOP-92 NSCLC, 98.8%. The growth in the assay on NCI-H522 lung is 110%; with A549/ATCC NSCLC, 113%; in the assay with 786-0 renal it was 123%; in the assay on COLO 205 colon, 105%; with DU-145 prostate it was 106%; with K-562 leukemia, 103%. The growth with MALME-3M melanoma is 118%; in the assay on MDA-MB-231 breast it was 96.7%; with RXF 393 renal, 112%; with SF-268 CNS, 101%; with SF-295 CNS it was 95%; in the assay with SF-539 CNS it was 108%. Further, the growth is 111% with UACC-257 melanoma and 110% with M14 melanoma.
For `Nc1n[nH]c2cccc(C#Cc3cccc(C(=O)Nc4cccc(C(F)(F)F)c4)c3)c12`, the growth in the assay on NCI-H23 lung was 54%; in the assay with NCI-H226 lung, 63.2%; in the assay with NCI-H322M lung, 86.4%; with HOP-62 NSCLC, 67.7%; in the assay on NCI-H460 lung, 74.7%; in the assay with HOP-92 NSCLC, 58.6%. Moreover, the growth in the assay on NCI-H522 lung is 60.9%; with A549/ATCC NSCLC it was 77.8%; in the assay on 786-0 renal it was 90.6%; in the assay on COLO 205 colon, 49.8%; in the assay on DU-145 prostate, 74.9%; with K-562 leukemia, 8.36% (active). Besides, the growth is 10.4% in the assay with MALME-3M melanoma; 53.6% with MDA-MB-231 breast; 65.9% with RXF 393 renal; 56.4% with SF-268 CNS; 81.6% in the assay with SF-295 CNS; 39% with SF-539 CNS. Besides, the values for the growth with UACC-257 melanoma and in the assay with M14 melanoma were 73.2% and 39.2%, respectively.
With `CC(=O)O[C@H]1Cc2c([nH]c3ccccc23)[C@@H](c2ccc(Cl)cc2)N1C(=O)CCNC(C)(C)C`, the growth in the assay with NCI-H23 lung is 84.5%; in the assay on NCI-H226 lung it was 69%; in the assay on NCI-H322M lung, 65.9%; with HOP-62 NSCLC it was 69.1%; in the assay with NCI-H460 lung it was 37.5%; in the assay on HOP-92 NSCLC, 14.1%. In addition, the growth is 63.9% in the assay with NCI-H522 lung; 76.3% in the assay with A549/ATCC NSCLC; 53.1% in the assay with 786-0 renal; 53.7% in the assay with COLO 205 colon; 65.2% in the assay with DU-145 prostate; 8.71% (active) with K-562 leukemia. The growth with MALME-3M melanoma is -37.8% (active); with MDA-MB-231 breast it was -26% (active); with RXF 393 renal it was 39.6%; in the assay with SF-268 CNS, 61.3%; with SF-295 CNS, 68.3%; in the assay on SF-539 CNS, 40.1%. The growth in the assay with UACC-257 melanoma was 65.1%; with M14 melanoma it was -0.737% (active).
With `COc1ccccc1/C(C)=N/NC(=O)CSc1nc2ccccc2c(=O)n1Cc1ccc(S(N)(=O)=O)cc1`, the growth in the assay on NCI-H23 lung is 96.7%; in the assay with NCI-H226 lung, 95.5%; in the assay on NCI-H322M lung it was 90%; with HOP-62 NSCLC, 93.5%; in the assay on NCI-H460 lung, 100%; with HOP-92 NSCLC it was 105%. For the same molecule, the growth was 82.1% in the assay with NCI-H522 lung; 95.2% in the assay on A549/ATCC NSCLC; 97.3% with 786-0 renal; 119% in the assay on COLO 205 colon; 108% with DU-145 prostate; 98.2% with K-562 leukemia. For the same molecule, the growth is 103% in the assay on MALME-3M melanoma; 96.6% with MDA-MB-231 breast; 95.9% in the assay on RXF 393 renal; 89.2% with SF-268 CNS; 93.9% with SF-295 CNS; 94.4% in the assay on SF-539 CNS. Also, the growth was 95.4% in the assay with UACC-257 melanoma and 108% in the assay with M14 melanoma.
Consider `Cc1ccc(S(=O)(=O)NNC(=O)/C(=C\c2ccc(Cl)cc2)c2nc3ccccc3s2)cc1`, for which the growth in the assay on NCI-H23 lung is 96.4%; in the assay on NCI-H226 lung, 81.2%; with NCI-H322M lung, 92.7%; with HOP-62 NSCLC, 109%; in the assay with NCI-H460 lung, 86%; in the assay on HOP-92 NSCLC it was 87.3%. For the same molecule, the growth in the assay with NCI-H522 lung was 91.7%; in the assay with A549/ATCC NSCLC it was 91.9%; in the assay with 786-0 renal it was 99.5%; with COLO 205 colon, 117%; with DU-145 prostate it was 101%; in the assay with K-562 leukemia it was 84%. Moreover, the growth in the assay with MALME-3M melanoma was 98.6%; in the assay with MDA-MB-231 breast it was 95.6%; in the assay with RXF 393 renal it was 101%; in the assay on SF-268 CNS it was 91.9%; in the assay with SF-295 CNS, 103%; in the assay on SF-539 CNS, 104%. For the same molecule, the values for the growth with UACC-257 melanoma and with M14 melanoma were 98% and 86%, respectively.
